Laboratory results taken from PubChem BioAssay.
Calls of active or inactive are those of the source. Unless noted, the rule behind the calls is not given here.

Columns and labels:
[1] = resazurin metabolic signal in HepG2 cells – cell-based, resazurin fluorescence, 24 h, PK04 Diversity Set, profiling panel (AID 1172); settings: HepG2 viability, higher = more signal
[2] = budding yeast growth changes without added modifier – OD600, strain BY4716, 24 h, basal condition, primary screen (AID 1173); settings: S. cerevisiae BY4716 growth, OD600, 24 h; higher = more signal, called active from +8 up or from −8 down
[3] = viability profiling in MM1S myeloma cells – cell-based, resazurin fluorescence, basal, 24 h, PK04 Diversity Set, profiling panel (AID 1174); settings: higher = more signal, called active from +8 up or from −8 down;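 note: MM1S multiple myeloma cell line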
[4] = biological target: Dihydroorotate dehydrogenase (quinone), mitochondrial (Plasmodium falciparum (isolate 3D7)) (UniProt Q08210); experiment: inhibition of P. falciparum DHODH – biochemical, C-terminal His tag, absorbance 600 nm, primary screen (AID 1175); settings: PfDHODH enzyme, DCIP absorbance 600 nm; higher = more signal, called active from +8 up or from −8 down;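 note: recombinant parasite enzyme with a five histidine tag at its C terminus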
[5] = inhibition of PAO1 biofilm formation – strain PAO1, LB-PBS medium, absorbance 600 nm, primary screen (AID 1176); settings: P. aeruginosa PAO1 growth/biofilm, A600, 12 h; higher = more signal
[6] = growth modulation of vineyard yeast isolate – strain RM11-1a, OD600, basal, 24 h, primary screen (AID 1177);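 note: cultures grown under basal conditions with no added stressor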; settings: S. cerevisiae RM11-1a growth, OD600, 24 h; higher = more signal, called active from +8 up or from −8 down
[7] = growth of efflux-deficient E. coli DRC39 – strain DRC39, OD650, 24 h, E. coli filamentation inducers, primary screen (AID 1178);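 note: growth measured as culture turbidity by optical density at 650 nm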; settings: E. coli DRC39 acrAB, higher = more signal, called active from +8 up or from −8 down
[8] = growth of efflux-deficient E. coli DRC39 – strain DRC39, OD650, 48 h, E. coli filamentation inducers, primary screen (AID 1179);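 note: screen aims at cell division blockers that make cells filament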; settings: E. coli DRC39 delta-acrAB growth, higher = more signal, called active from +8 up or from −8 down
[9] = viability profiling in RPMI8226 myeloma cells – cell-based, resazurin fluorescence, basal, 24 h, PK04 Diversity Set, profiling panel (AID 1180); settings: higher = more signal;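 note: RPMI8826 multiple myeloma cell line at 5000 cells per well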
[10] = biological target: E3 ubiquitin-protein ligase XIAP (Homo sapiens) (UniProt P98170); experiment: small molecules binding XIAP protein – biophysical, small-molecule microarray, fluorescence 635 nm, primary screen (AID 1181); settings: higher = more signal;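 note: score merges 667 nm emission and signal to noise over triplicate slides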
[11] = tested on: XIP peptide (Xip251-270) binding; experiment: XIP fragment 251-270 binding compounds – biochemical, small-molecule microarray, fluorescence 635/667 nm, 0.1 µg/mL protein, primary screen (AID 1182); settings: fluorescent protein binding, 635 nm, higher = more signal, called active from +8 up or from −8 down
XIP peptide (Xip251-270) = experiment: compounds binding XIP fragment 251-270 – biochemical, small-molecule microarray, fluorescence 635/667 nm, 0.5 µg/mL protein, primary screen (AID 1183); settings: fluorescence 635 nm, higher = more signal
[12] = blood-stage malaria parasite viability loss – strain 3D7, DAPI fluorescence, 100 nL, primary screen (AID 1184);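 note: parasites grown inside human red blood cells in medium with human serum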; settings: P. falciparum 3D7 growth, 3 d, higher = more signal
[13] = biological target: Homeobox protein Hox-A13 (Mus musculus) (UniProt Q62424); experiment: disruptors of Hoxa13 oligonucleotide interaction – biochemical, fluorescence polarization, labeled oligonucleotide, primary screen (AID 1185); settings: Hoxa13:DNA binding, 15 min, higher = more signal, called active from +8 up or from −8 down
[14] = blockers of DNA damage checkpoint Chk1 activation – imaging, HeLa, hydroxyurea, phospho-Chk1 antibody, percent positive cells, primary screen (AID 1186); settings: hydroxyurea-induced phospho-Chk1 immunofluorescence imaging, higher = more signal
[15] = blockers of DNA damage checkpoint Chk1 activation – imaging, HeLa, hydroxyurea, phospho-Chk1 nuclear intensity, primary screen (AID 1187); settings: hydroxyurea-induced phospho-Chk1 immunofluorescence imaging, higher = more signal

Sequence of Homeobox protein Hox-A13 (Mus musculus) (Q62424 whole entry, looked up): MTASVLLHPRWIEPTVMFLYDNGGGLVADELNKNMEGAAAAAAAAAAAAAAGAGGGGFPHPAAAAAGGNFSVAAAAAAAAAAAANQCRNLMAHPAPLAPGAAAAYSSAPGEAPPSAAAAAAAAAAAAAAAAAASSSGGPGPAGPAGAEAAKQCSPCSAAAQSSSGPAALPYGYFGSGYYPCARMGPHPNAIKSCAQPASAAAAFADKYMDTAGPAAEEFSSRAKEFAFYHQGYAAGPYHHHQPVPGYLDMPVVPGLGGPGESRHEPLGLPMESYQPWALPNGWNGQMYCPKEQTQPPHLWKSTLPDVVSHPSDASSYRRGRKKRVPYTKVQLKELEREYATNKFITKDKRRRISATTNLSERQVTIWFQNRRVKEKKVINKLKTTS
Sequence of E3 ubiquitin-protein ligase XIAP (Homo sapiens) (P98170 whole entry, looked up, the tested form may be a part): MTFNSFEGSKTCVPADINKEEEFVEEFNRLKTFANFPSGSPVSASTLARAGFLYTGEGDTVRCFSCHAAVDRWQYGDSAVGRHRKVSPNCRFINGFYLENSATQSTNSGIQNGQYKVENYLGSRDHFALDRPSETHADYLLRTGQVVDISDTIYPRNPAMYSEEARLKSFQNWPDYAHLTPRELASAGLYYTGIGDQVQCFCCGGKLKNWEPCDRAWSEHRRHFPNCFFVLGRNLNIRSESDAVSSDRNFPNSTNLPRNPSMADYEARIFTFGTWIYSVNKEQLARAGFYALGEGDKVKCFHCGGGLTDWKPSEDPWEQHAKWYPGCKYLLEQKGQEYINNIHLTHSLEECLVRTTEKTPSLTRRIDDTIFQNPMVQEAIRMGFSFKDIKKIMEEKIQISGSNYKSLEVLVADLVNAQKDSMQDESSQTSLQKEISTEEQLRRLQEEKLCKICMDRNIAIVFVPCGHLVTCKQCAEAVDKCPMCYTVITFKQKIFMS
Sequence of Dihydroorotate dehydrogenase (quinone), mitochondrial (Plasmodium falciparum (isolate 3D7)) (Q08210 whole entry, looked up): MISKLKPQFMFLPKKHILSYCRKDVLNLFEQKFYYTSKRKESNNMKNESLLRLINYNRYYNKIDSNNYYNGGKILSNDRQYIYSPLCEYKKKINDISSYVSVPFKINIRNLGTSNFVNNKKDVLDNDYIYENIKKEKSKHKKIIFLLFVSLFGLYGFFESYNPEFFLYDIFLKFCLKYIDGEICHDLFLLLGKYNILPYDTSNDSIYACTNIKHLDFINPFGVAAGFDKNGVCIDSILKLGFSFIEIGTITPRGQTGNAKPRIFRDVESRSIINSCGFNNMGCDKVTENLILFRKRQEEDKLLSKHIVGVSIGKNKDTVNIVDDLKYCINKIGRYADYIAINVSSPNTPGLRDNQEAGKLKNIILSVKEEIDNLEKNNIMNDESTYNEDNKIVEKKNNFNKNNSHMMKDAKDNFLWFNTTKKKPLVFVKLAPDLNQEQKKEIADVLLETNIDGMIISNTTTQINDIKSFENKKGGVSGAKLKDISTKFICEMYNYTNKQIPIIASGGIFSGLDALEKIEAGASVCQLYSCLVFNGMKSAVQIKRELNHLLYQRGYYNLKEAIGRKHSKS

SMILES	z-score [1]	z-score [2]	z-score [3]	composite z-score [4]	z-score [5]	z-score [6]	z-score [7]	z-score [8]	z-score [9]	composite z-score [10]	composite z-score [11]	composite z-score (XIP peptide (Xip251-270))	z-score [12]	z-score [13]	z-score [14]	z-score [15]
CN1C(=O)C2C=CC(C(O)c3c(F)cccc3Cl)N(NC(=O)OC(C)(C)C)C2C1=O (stereo not given)	-0.417	0.357 (inactive)	-0.414 (inactive)	0.17 (inactive)	0.791 (inactive)	0.0301 (inactive)	-0.775 (inactive)	-0.181 (inactive)	-0.301	0.0951	1.69 (inactive)	0.836	0.436	-1.51 (inactive)	0.0188 (inactive)	0.0545 (inactive)
O=C1OCC=C[C@H]2OC34C=CCN(CCN5CCOCC5)C(=O)[C@H]3N(CCO)C(=O)[C@@H]4[C@@H]12 (stereo not given in full)	0.226	-0.0819 (inactive)	-0.176 (inactive)	-0.424 (inactive)	-0.608 (inactive)	-0.31 (inactive)	-0.533 (inactive)	-0.385 (inactive)	-0.386	-0.28	0.218 (inactive)	0.775	0.703	-5.02 (inactive)	-0.474 (inactive)	-0.371 (inactive)
O=C1OCCC=C[C@H]2OC34C=CCN(Cn5nnc6ccccc65)C(=O)[C@H]3N(CCO)C(=O)[C@@H]4C12 (stereo not given in full)	1.02	0.202 (inactive)	0.542 (inactive)	-1.15 (inactive)	0.152 (inactive)	-0.18 (inactive)	-0.0287 (inactive)	-0.249 (inactive)	0.0841	-0.146	-0.681 (inactive)	-0.552	-0.288	-2.78 (inactive)	-0.943 (inactive)	-1.01 (inactive)
O=C(NCc1ccccc1)[C@@H]1c2ccccc2C(=O)N(C2Cc3ccccc3C2)[C@H]1c1ccc(CO)cc1	-0.786	0.848 (inactive)	-0.139 (inactive)	0.211 (inactive)	0.581 (inactive)	0.644 (inactive)	0.0426 (inactive)	-0.15 (inactive)	0.12	-0.133	0.72 (inactive)	0.731	-0.276	-2.13 (inactive)	0.26 (inactive)	-0.16 (inactive)
COc1ccc(CCNC(=O)[C@@]2(c3ccc([N+](=O)[O-])cc3)CC(=O)N(CC34CC5CC(CC(C5)C3)C4)[C@@H]2c2ccc(CO)cc2I)cc1	-1.49	0.0097 (inactive)	-1.81 (inactive)	0.387 (inactive)	1.8 (inactive)	0.437 (inactive)	0.0777 (inactive)	0.223 (inactive)	-1.79	-0.195	0.417 (inactive)	0.723	-1.46	-0.814 (inactive)	-0.155 (inactive)	0.022 (inactive)
C=CC[C@]12N=C(c3ccc(OCCCO)cc3)O[C@H]1c1ccccc1N(CCS(=O)(=O)c1ccccc1)C2=O	1.49	-0.298 (inactive)	-1.58 (inactive)	0.0191 (inactive)	-0.0988 (inactive)	1.05 (inactive)	0.611 (inactive)	-0.0546 (inactive)	-0.585	-0.271	3.59 (inactive)	0.708	-1.57	-2.59 (inactive)	-0.382 (inactive)	-0.315 (inactive)
O=C(NC1CC1)[C@@H]1c2ccccc2C(=O)N(Cc2cc(F)cc(C(F)(F)F)c2)[C@H]1c1ccc(CO)cc1	0.672	-0.626 (inactive)	-0.24 (inactive)	-0.323 (inactive)	0.373 (inactive)	-0.953 (inactive)	0.678 (inactive)	-0.664 (inactive)	-0.0559	-0.0527	-0.414 (inactive)	0.716	-0.247	-3.5 (inactive)	0.135 (inactive)	-0.0928 (inactive)
C=C(CCCC)/C(=C/C[C@@H](OC(C)=O)c1ccccc1OCCO)c1cc(C(=O)OC)ccc1OC	0.937	-0.746 (inactive)	-0.909 (inactive)	-0.04 (inactive)	0.367 (inactive)	0.724 (inactive)	1.5 (inactive)	1.04 (inactive)	0.627	-0.02	-0.0324 (inactive)	0.906	-2.51	-4.39 (inactive)	-0.402 (inactive)	0.114 (inactive)
CN(C)CCCCNC(=O)[C@@H]1C[C@@H]2C(=O)N[C@@H](CCCCN)C(=O)N2[C@@H]1c1ccc(O)cc1	0.637	1.43 (inactive)	0.832 (inactive)	0.0724 (inactive)	0.833 (inactive)	2.32 (inactive)	0.499 (inactive)	1.1 (inactive)	0.918	-0.131	1.09 (inactive)	0.881	-1.8	1.46 (inactive)	0.128 (inactive)	-0.115 (inactive)
CO[C@H]1O[C@H](CO)[C@@H](OC(=O)Nc2ccc(Br)cc2)[C@@H]2OC(=O)[C@H](Cc3cccc(Br)c3)C/C=C/C[C@@H](Cc3cccc(Br)c3)C(=O)O[C@@H]12	-1.34	-1.89 (inactive)	-1.79 (inactive)	-2.81 (inactive)	0.594 (inactive)	0.459 (inactive)	0.778 (inactive)	0.69 (inactive)	-1.45	-0.16	0.406 (inactive)	0.467	-1.55	1.51 (inactive)	-0.423 (inactive)	-0.471 (inactive)
